The supplement of paper PMC11732987, “Enantioselective OTUD7B fragment discovery through chemoproteomics screening and high-throughput optimisation” (Communications Chemistry, 2025)
Unmarked numbers belong to inactive results.

What was measured:
Test in all cases: log2 ratio of Biotin-Ahx-Ub-VS probe labelling (fragment/DMSO); higher = less target engagement (more negative = stronger competition), active = hit call of the paper (q ≤ 0.05, log2 ratio ≤ -1)
Conditions in all cases: compound concentration: 200 uM; treatment time: 3 h
USP19 = biological target: T1, USP19 (UniProt O94966)
T1 sequence (whole entry): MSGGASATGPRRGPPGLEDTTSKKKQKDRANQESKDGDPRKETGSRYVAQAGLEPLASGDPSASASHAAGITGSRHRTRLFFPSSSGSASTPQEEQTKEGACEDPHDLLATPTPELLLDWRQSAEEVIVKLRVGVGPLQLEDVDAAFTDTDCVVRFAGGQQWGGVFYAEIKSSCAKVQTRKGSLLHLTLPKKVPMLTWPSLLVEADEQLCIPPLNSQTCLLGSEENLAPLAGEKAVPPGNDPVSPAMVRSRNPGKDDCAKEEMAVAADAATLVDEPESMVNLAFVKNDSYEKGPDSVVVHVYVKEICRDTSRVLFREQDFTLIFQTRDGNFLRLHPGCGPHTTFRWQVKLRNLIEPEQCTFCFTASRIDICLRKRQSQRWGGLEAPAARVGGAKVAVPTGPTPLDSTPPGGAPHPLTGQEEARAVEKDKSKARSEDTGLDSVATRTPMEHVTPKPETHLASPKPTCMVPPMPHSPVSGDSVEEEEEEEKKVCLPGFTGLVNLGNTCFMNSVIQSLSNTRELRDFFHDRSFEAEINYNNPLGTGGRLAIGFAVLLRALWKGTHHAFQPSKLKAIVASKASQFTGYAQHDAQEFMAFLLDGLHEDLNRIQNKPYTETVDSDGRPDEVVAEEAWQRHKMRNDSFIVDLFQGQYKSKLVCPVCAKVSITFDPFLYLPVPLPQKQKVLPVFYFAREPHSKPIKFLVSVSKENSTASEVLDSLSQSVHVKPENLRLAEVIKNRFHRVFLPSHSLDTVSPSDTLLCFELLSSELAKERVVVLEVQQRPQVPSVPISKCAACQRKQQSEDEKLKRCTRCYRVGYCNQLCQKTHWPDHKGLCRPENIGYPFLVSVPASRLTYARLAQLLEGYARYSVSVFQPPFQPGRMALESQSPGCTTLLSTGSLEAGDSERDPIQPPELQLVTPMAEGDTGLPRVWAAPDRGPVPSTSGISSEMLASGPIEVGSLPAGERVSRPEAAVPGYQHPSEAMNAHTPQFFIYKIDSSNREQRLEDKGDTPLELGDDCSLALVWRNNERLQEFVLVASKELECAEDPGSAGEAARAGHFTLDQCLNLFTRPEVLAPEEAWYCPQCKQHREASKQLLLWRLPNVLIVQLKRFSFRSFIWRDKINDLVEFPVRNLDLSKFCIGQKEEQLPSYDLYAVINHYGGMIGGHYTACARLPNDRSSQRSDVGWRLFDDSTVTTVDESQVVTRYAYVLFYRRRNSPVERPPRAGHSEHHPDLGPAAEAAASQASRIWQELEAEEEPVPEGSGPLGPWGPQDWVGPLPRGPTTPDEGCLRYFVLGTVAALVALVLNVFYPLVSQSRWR
Outline: (§1)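 In triplicate, 495 µg of HEK293T lysate per sample was incubated with fragment at 200 µM or vehicle for 3 h. Biotin-Ahx-Ub-VS was then added to 0.5 µM final for 1 h, and labelled DUBs were captured with NeutrAvidin, digested with LysC and trypsin, and measured by diaPASEF LC-MS/MS. Data are average log2 fragment/vehicle ratios by unpaired t-test from global-median-normalised Spectronaut label-free quantities, restricted to proteins with ≥2 unique peptides.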

USP22 = biological target: T2, USP22 (UniProt Q9UPT9)
T2 sequence (whole entry): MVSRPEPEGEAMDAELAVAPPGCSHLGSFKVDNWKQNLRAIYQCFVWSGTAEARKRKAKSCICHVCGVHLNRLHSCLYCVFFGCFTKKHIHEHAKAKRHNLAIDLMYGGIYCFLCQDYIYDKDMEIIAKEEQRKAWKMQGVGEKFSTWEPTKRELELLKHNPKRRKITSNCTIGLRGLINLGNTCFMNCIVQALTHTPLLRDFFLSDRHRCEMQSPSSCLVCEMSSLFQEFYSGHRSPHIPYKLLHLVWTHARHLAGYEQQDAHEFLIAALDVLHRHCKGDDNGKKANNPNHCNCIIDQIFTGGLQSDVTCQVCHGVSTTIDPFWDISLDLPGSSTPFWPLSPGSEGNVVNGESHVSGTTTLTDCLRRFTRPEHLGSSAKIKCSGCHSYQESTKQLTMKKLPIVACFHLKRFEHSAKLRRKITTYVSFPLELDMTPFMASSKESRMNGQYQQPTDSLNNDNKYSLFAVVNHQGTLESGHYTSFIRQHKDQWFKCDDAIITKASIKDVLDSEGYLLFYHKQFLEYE
Outline: as §1

USP24 = USP24 (UniProt Q9UPU5)
Chain of USP24 (Q9UPU5 whole entry): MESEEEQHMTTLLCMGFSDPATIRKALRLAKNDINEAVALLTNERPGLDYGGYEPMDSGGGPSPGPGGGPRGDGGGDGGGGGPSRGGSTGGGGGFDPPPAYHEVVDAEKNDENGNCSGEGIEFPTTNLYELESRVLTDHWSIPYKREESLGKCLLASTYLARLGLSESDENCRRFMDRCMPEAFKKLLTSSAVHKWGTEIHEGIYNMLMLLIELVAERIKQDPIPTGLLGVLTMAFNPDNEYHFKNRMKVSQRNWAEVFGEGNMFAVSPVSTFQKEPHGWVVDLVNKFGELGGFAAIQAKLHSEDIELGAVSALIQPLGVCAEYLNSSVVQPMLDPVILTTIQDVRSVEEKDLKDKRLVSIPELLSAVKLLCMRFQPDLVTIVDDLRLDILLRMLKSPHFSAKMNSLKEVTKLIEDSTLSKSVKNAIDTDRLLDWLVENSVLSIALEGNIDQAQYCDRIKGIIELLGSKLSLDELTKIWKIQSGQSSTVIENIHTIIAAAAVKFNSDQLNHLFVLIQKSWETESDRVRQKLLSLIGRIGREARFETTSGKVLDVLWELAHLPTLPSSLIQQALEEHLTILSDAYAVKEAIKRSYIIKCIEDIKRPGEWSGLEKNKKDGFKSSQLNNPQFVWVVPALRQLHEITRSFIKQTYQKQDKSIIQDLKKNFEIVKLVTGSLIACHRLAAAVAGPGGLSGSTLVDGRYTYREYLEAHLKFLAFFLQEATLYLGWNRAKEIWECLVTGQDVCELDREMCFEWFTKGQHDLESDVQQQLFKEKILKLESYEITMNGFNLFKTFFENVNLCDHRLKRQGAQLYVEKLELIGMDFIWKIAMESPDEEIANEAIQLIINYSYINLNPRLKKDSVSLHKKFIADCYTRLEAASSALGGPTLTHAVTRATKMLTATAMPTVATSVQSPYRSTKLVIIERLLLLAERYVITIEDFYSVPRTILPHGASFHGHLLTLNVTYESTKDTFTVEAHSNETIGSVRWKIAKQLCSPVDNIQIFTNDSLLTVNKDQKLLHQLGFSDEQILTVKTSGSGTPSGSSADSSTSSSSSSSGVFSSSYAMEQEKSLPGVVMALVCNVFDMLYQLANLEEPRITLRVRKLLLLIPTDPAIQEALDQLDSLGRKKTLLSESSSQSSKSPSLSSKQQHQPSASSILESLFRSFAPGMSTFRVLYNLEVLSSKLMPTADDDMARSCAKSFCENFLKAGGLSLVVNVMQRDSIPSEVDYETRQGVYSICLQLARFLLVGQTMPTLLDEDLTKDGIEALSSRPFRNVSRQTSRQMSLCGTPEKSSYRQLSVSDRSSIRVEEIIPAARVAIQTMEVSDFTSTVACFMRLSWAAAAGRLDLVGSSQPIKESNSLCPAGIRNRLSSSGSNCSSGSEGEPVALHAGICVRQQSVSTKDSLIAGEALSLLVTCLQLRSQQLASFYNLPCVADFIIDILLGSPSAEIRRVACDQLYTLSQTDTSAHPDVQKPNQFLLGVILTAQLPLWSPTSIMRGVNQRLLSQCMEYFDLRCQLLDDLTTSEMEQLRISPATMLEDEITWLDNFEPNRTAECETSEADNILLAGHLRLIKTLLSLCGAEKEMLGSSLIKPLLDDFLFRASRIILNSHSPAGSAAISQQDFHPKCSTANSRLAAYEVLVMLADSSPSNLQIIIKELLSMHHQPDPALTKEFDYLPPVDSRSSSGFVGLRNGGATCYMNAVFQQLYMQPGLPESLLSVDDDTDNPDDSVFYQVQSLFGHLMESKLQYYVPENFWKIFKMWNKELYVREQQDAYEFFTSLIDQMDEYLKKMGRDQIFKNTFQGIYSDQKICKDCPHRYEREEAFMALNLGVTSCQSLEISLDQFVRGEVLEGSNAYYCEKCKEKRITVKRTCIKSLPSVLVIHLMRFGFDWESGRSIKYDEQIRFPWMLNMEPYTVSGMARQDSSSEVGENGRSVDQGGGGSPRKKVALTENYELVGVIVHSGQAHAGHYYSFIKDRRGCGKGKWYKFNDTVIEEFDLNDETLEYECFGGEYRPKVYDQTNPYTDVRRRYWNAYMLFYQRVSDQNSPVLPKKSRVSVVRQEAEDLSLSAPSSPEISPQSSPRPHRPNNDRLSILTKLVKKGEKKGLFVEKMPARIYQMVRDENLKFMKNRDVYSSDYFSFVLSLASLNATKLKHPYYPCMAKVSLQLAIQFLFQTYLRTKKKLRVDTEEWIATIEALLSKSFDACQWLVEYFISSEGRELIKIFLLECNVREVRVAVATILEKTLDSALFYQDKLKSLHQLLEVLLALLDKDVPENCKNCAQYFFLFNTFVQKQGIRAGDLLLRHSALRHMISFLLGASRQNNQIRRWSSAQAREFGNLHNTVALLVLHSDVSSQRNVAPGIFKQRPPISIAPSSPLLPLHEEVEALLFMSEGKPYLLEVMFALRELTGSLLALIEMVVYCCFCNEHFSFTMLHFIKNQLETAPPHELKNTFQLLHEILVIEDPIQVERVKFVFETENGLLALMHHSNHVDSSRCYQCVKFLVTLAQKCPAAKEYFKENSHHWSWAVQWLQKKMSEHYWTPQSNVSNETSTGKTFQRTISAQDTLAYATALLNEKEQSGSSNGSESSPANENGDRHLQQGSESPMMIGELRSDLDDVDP
Outline: as §1

USP25 = biological target: T3, USP25 (UniProt Q9UHP3)
T3 sequence (whole entry): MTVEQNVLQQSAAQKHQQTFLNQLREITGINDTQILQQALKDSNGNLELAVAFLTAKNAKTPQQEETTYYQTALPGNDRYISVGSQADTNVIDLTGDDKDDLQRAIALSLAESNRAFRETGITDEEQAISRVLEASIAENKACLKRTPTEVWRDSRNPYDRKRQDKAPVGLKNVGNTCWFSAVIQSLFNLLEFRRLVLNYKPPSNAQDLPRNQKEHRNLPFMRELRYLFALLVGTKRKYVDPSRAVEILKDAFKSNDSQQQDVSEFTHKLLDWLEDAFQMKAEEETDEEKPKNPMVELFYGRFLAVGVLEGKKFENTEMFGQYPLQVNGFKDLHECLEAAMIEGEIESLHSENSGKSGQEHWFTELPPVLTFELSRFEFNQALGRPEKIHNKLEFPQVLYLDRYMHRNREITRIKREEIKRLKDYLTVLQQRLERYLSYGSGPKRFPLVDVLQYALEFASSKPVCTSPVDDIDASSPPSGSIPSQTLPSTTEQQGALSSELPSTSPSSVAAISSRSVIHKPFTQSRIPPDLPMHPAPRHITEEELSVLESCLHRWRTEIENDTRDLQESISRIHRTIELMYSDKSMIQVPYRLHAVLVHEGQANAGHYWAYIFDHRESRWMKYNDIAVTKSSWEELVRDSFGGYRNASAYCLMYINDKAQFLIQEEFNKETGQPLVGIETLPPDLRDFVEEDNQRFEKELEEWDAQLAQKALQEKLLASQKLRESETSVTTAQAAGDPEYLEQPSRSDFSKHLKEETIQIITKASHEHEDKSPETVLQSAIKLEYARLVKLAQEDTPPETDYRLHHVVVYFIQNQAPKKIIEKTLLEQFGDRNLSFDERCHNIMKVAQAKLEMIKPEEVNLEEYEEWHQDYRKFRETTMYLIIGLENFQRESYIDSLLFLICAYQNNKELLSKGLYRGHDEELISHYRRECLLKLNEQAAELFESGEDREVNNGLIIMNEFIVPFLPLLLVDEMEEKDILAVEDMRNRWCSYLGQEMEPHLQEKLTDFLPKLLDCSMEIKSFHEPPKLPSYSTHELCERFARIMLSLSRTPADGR
Outline: as §1

USP28 = biological target: T4, USP28 (UniProt Q96RU2)
T4 sequence (whole entry): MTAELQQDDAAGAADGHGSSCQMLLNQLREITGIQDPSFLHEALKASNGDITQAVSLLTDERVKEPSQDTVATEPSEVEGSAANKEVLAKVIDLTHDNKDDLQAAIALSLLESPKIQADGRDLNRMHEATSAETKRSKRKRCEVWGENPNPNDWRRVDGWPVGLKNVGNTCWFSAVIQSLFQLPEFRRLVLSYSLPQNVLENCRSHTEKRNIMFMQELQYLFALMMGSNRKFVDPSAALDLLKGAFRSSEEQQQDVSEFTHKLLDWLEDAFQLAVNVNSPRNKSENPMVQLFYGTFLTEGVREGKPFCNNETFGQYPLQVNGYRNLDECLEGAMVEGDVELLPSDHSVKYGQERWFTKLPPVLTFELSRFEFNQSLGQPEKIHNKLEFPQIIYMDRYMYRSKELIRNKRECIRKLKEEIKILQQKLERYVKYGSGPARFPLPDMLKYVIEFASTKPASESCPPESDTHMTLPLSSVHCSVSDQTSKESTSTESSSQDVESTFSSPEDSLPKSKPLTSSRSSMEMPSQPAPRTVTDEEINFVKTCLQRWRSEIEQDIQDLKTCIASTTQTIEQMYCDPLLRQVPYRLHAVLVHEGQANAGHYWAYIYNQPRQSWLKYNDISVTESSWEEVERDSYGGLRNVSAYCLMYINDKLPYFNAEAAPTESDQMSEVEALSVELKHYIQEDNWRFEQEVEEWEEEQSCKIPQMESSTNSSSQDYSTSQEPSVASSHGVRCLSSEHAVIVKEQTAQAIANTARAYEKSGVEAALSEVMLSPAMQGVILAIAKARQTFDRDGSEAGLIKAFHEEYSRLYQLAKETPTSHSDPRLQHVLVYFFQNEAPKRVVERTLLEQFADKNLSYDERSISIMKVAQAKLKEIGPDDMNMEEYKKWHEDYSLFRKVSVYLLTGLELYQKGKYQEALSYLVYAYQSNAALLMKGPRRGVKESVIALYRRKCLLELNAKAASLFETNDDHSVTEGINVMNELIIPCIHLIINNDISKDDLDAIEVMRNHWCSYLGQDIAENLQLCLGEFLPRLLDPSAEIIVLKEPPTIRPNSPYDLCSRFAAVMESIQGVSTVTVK
Outline: as §1

## O=C(CCl)N1CCN(c2nc3ccccc3o2)CC1
USP19
  log2 ratio of Biotin-Ahx-Ub-VS probe labelling: -0.702
USP22
  log2 ratio of Biotin-Ahx-Ub-VS probe labelling: 0.146
USP24
  log2 ratio of Biotin-Ahx-Ub-VS probe labelling: -1.3 (active)
USP25
  log2 ratio of Biotin-Ahx-Ub-VS probe labelling: -0.53
USP28
  log2 ratio of Biotin-Ahx-Ub-VS probe labelling: -0.6
